Laboratory results reported in PubChem BioAssay (NCATS).
Results filed as inconclusive are left out. Where a call stands in place of a potency, no number is given. Calls of active or inactive are those of the source. Calls follow the shape of the dose curve; as a rule, active = well fitted inhibition curve with a large enough effect; inconclusive = small, poorly fitted or top-dose-only effect; inactive = flat fitted curve, though single readings scatter.

Molecular target: Ubiquitin carboxyl-terminal hydrolase 1 (Homo sapiens) (UniProt O94782)
Sequence (O94782 whole entry, looked up): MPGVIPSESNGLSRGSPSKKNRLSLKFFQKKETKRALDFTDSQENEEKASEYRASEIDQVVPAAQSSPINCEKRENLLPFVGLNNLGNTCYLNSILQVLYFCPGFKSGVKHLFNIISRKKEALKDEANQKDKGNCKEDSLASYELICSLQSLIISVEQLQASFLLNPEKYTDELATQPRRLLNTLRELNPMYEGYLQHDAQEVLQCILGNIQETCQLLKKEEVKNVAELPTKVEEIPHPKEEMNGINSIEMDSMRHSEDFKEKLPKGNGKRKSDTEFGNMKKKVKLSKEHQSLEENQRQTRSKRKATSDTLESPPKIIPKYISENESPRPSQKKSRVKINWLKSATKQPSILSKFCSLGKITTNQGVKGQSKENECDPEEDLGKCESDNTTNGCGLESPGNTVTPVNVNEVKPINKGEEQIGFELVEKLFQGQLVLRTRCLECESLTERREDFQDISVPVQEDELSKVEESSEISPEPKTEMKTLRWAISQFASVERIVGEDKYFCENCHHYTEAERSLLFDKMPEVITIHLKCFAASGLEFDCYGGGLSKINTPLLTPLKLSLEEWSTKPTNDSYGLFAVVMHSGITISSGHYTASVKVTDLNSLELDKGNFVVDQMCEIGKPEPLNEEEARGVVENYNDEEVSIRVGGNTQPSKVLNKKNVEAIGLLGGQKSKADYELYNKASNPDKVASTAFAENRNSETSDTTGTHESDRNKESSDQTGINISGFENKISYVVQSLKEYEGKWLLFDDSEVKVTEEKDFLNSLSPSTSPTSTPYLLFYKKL
Test: Inhibitors of USP1/UAF1: Pilot qHTS (AID 504865);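 also: rhodamine fluorescence freed from ubiquitin-rhodamine substrate followed over time; top concentration of the series differs between compounds; nearly all actives have a fitted effect of over 35% in size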
Settings: purified USP1/UAF1, Ub-rhodamine cleavage fluorescence; series mostly up to 114 µM
Procedure, shortened: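 USP1/UAF1 complex (1nM) preincubated with compound 15 min at room temperature, then Ub-Rho substrate (150nM final) added. Fluorescence read kinetically at 480/540 nm, 6 reads every 60 seconds. Buffer: 50mM HEPES pH 7.8, 0.5mM EDTA, 0.1 mg/ml BSA, 1mM TCEP, 0.01% Tween-20.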

Row | SMILES | Potency
1 | Nc1ccc(S(=O)(=O)Nc2ccccn2)cc1 | inactive
2 | COc1ccc(C(=O)CC(=O)c2ccc(C(C)(C)C)cc2)cc1 | inactive
3 | CN1CCCC(n2nc(Cc3ccc(Cl)cc3)c3ccccc3c2=O)CC1 (configuration not stated) | inactive
4 | COc1c(N2CCNC(C)C2)c(F)cc2c(=O)c(C(=O)O)cn(C3CC3)c12 (configuration not stated) | inactive
5 | C#CCN[C@@H]1CCc2ccccc21 | inactive
6 | COC(=O)Nc1nc2ccc(C(=O)c3ccccc3)cc2[nH]1 | inactive
7 | CN1CCN(c2c(F)cc3c(=O)c(C(=O)O)cn4c3c2OCN4C)CC1 | inactive
8 | CC(C)Cn1cnc2c(N)nc3ccccc3c21 | inactive
9 | CC(C)(C)C(=O)OCOP(=O)(COCCn1cnc2c(N)ncnc21)OCOC(=O)C(C)(C)C | inactive
10 | O=S(=O)(c1cccc2cnccc12)N1CCCNCC1 | inactive
11 | NC(=O)c1cccnc1 | inactive
12 | CCOC(=O)[C@H](CCc1ccccc1)N[C@H]1CS[C@H](c2cccs2)CN(CC(=O)O)C1=O | inactive
13 | CCCN[C@H]1CCc2nc(N)sc2C1 | inactive
14 | Nc1nc(=S)c2[nH]cnc2[nH]1 | inactive
15 | CN(Cc1cc(Br)cc(Br)c1N)C1CCCCC1 | inactive
16 | COc1cnc(NS(=O)(=O)c2ccc(N)cc2)nc1 | inactive
17 | COC(=O)Nc1nc2ccc(Sc3ccccc3)cc2[nH]1 | inactive
18 | O=c1cc(O)c(Cl)c[nH]1 | inactive
19 | CC(=O)CC(c1ccccc1)c1c(O)c2ccccc2oc1=O (configuration not stated) | inactive
20 | O=NN(CCCl)C(=O)NC1CCCCC1 | inactive
21 | COc1ncnc(NS(=O)(=O)c2ccc(N)cc2)c1OC | inactive
22 | Cn1nnc2c(C(N)=O)ncn2c1=O | inactive
